# Sampled rows, rich in hits. Any-hit rate of the full collection: about 1.9%.
# RecA intein inh: inhibitors of M. tuberculosis RecA intein splicing | P9WHJ3 | cell-free RecA intein splicing, fluorescence | inhibition, % (concentration not given with the values) | 0.75% of 290,000 active; in the data active means inhibition above about 30%;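 further: 0% = vehicle wells and 100% = reference inhibitor control wells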
# Target sequence (P9WHJ3 whole entry, looked up): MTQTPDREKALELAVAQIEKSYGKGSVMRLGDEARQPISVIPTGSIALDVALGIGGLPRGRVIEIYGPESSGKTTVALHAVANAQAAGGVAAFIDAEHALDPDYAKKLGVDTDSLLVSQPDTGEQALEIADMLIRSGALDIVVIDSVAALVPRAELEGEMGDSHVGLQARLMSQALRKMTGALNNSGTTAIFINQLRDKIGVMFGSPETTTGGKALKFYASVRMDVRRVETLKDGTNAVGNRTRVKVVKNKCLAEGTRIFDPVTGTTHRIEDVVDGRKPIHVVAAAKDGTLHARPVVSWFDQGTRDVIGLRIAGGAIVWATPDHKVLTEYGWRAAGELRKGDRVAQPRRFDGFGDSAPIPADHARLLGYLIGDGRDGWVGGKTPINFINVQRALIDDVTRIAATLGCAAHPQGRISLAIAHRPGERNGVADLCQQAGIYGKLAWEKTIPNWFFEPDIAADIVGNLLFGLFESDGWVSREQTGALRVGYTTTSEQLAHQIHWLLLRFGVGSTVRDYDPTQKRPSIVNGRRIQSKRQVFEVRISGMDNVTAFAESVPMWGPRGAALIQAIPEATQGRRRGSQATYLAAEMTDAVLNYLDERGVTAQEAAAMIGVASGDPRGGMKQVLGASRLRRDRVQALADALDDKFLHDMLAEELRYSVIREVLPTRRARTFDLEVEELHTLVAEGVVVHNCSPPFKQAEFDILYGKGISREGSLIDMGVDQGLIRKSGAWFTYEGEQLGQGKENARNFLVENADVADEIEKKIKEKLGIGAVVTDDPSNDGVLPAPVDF
# PrPC surface inh: reduces human prion protein on the cell surface | cell surface PrPC, TR-FRET read-out | inhibition, % at 13.8 µM | P04156 | 0.43% of 370,000 active; in the data active means inhibition above about 24%; further: 0% = median of the test wells and 100% = reference compound wells
# PfHsp40 yeast: rescue of PfHsp40-mediated yeast toxicity; S. cerevisiae expressing PfHsp40, growth rescue, ATP luminescence; growth rescue, % at 12.5 µM; 0.68% of 340,000 active; AID 504582; in the data active means growth rescue above about 28%, passing the limit was not always enough;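 further: yeast W303a lacking pdr1 and pdr3 grown in galactose medium; growth measured after three days at 30 °C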
# PriA SSB inh: inhibitors of Klebsiella pneumoniae PriA binding to SSB C-terminal tail | AlphaScreen SSBct-PriA binding, biotinylated peptide | inhibition, % at 33 µM | 0.6% of 430,000 active; in the data active means inhibition mostly above about 37%, no sharp cut-off; inactive means mostly below about 20%;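 further: plate controls were negative control peptide for no effect and reference peptide for full effect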
# BJeLR lethal: BJeLR cell viability loss; BJeLR (HRASV12) viability, CellTiter-Glo ATP luminescence, 48 h; inhibition, % (concentration not given with the values); 0.17% of 300,000 active; AID 1554; in the data active means inhibition above about 50%
# PrP UTR inh: suppresses PrP 5' UTR mRNA reporter expression. cell-based PrP 5' UTR mRNA reporter, plate reader. inhibition, % (no concentration beside the values). 0.35% of 340,000 active; in the data active means inhibition above about 52%; further: 0 = median of the neutral control wells
# GFP chromo cs: counter-screen: blocks GFP chromophore formation | shares compounds with RecA intein inh | cell-free GFP chromophore formation, fluorescence | EC50, µM | 83% of 2,100 active | AID 434968; call rule not given here
# The depositor's hits bear a star; x = not tested or not shown.
SMILES,RecA intein inh,PrPC surface inh,PfHsp40 yeast,PriA SSB inh,BJeLR lethal,PrP UTR inh,GFP chromo cs
CCCC(=O)NC(c1ccc(OC)cc1)c1c(O)ccc2ccccc12 (stereo unspecified),2,3,-1,8,4,-21,x
COc1cc(C(c2c(C)[nH][nH]c2=O)c2c(C)[nH][nH]c2=O)ccc1OC(C)C,97*,-4,-1,5,10,-5,0.45*
COc1ccc(NC(=O)NNC(=O)COc2ccc3ccccc3c2)cc1OC,1,-7,-4,5,-3,13,x
O=C(CS(=O)c1ccc(C(F)(F)F)cc1[N+](=O)[O-])Oc1ccccc1 (stereo unspecified),66*,-14,1,-19,1,3,15*
COC(=O)c1ccccc1NC(=S)NC(=O)c1ccc(C)cc1,36*,9,1,14,-17,-10,0.49*
Cc1nn(C)c(C)c1/C=C(/C(=O)C(C)(C)C)n1cncn1,-3,14,0,-10,9,9,x
Cc1[nH][nH]c(=O)c1C(c1c(C)[nH][nH]c1=O)c1cn(Cc2ccccc2Cl)c2ccccc12,99*,5,0,12,10,-47,0.51*
CCOC(=O)c1cnc2ccc(C)cc2c1Sc1ccccc1,63*,4,0,-6,-5,-26,38*
CCOC(=O)N/N=C\c1ccc(OC(=O)c2ccco2)cc1,34*,7,0,x,2,-27,>38
Cn1c(SCC(=O)NCC2CCCO2)ncc(C(=O)Nc2ccc(Cl)cc2)c1=O (stereo unspecified),54*,5,0,-21,16,-12,>38
O=C1C=C(N2CCCCC2)c2ccccc2C1=O,98*,-14,x,15,-1,x,2*
O=C(CSc1nnc(-c2ccccn2)n1Cc1ccco1)c1ccccc1,0,-1,-2,-15,-5,-19,x
Cn1nnnc1SCSc1nnnn1C,-2,-4,-2,-7,-2,-6,x
CCCCCCCCNC(=O)/C(C#N)=C/c1ccccc1[N+](=O)[O-],42*,2,355*,6,1,-5,12*
Cc1csc(C(=O)NCc2ccc(C(O)c3cccs3)s2)c1 (stereo unspecified),x,x,x,-7,x,x,x
Cc1ccc2nc(-c3cccs3)oc(=O)c2c1,32*,3,-2,-5,2,11,>38
CC(C)[C@@]1(NC(=O)[C@@H]2C[C@@H]3c4cccc5[nH]cc(c45)C[C@H]3N(C)C2)O[C@@]2(O)[C@@H]3CCCN3C(=O)[C@H](Cc3ccccc3)N2C1=O,8,-12,0,14,-11,-18,x
Cn1c(N2CCCCC2)nc2c1c(=O)n(Cc1cccc(Br)c1)c(=O)n2C,-1,x,5,8,-7,-16,x
Cc1cc(C(=O)NC[C@H](O)c2csc3ccccc23)no1,x,x,x,-26,x,x,x
CCn1nc(/C=C/c2ccccc2)nc2c(=O)n(C)c(=O)nc1-2,79*,-20,276*,3,-4,-43,0.31*
CSc1nnc(NC(=O)c2nc(S(=O)(=O)Cc3ccccc3)ncc2Cl)s1,72*,-6,-1,-9,6,-15,30*
COC(=O)c1ccc(OC)c(CN2C=NS(=O)(=O)c3ccc(C(F)(F)F)cc32)c1,x,x,x,-6,x,x,x
CSc1ccccc1CN1CCC(CNC(=O)C(=O)Nc2ccc(OC(F)(F)F)cc2)CC1,x,x,x,-8,x,x,x
O=C(c1ccncc1)N1CCCC[C@H](c2ccc(F)cc2)C1,x,x,x,-7,x,x,x
CC1(C)Cc2ccccc2C2=NNC(=O)C2=N1,94*,-22,0,7,-13,-18,1.1*
SMILES,RecA intein inh,PrPC surface inh,PfHsp40 yeast,PriA SSB inh,BJeLR lethal,PrP UTR inh,GFP chromo cs
C/C(CC(=O)Nc1cc(C)ccn1)=N\NC(=O)c1ccccc1C,50*,-5,-1,x,10,5,34*
COc1ccc(/C=C2/SC(=S)N(CCCC(=O)Nc3cccc(O)c3)C2=O)cc1,38*,1,1,14,7,10,>38
N#C/C(=C\c1c(F)cccc1Cl)c1nn(-c2ccccc2)c(-n2cccc2)c1C#N,46*,-3,0,0,-11,-55,>38
O=C(O)c1cc(Nc2cc(Cl)c3nonc3c2[N+](=O)[O-])ccc1O,97*,-20,0,-8,-2,-29,1.9*
O=[N+]([O-])c1ccc(Oc2cccc(Br)c2)c2ccncc12,53*,-12,0,3,-2,-21,17*
Cc1csc(NC(=O)CSc2nc(=O)n(CC3CCCO3)c3c2CCCC3)n1 (stereo unspecified),x,x,x,9,x,x,x
Cc1cccc(C2=NN(c3ccc(Br)cc3)[C@@H](C(=O)N3CCOC3=O)[C@@H]2C)c1,x,5,1,-28,x,-17,x
COc1cc(/C=C(\C#N)C(=O)c2c[nH]c3ccccc23)cc(OC)c1O,92*,-10,-1,20,5,-41,5.2*
COC(=O)N1CCc2ccc(NS(=O)(=O)CC34CCC(CC3=O)C4(C)C)cc2C1 (stereo unspecified),x,x,x,-14,x,x,x
O=C(CSCc1cc(=O)[nH][nH]1)Nc1ccc(F)cc1,85*,-7,x,-24,4,-29,12*
CCOC(=O)c1ccc2nc(NC(=O)C3CCCCN3S(C)(=O)=O)sc2c1 (stereo unspecified),x,x,x,-1,x,x,x
Cc1cc(O)c(C(C)C)cc1N=Cc1ccccc1O,51*,-2,-2,0,-2,-12,15*
CCCn1c(=O)[nH]c(=O)c2c1nc(-c1ccc(OC(F)F)c(OC)c1)n2CCOC,53*,-9,2,-16,0,-7,>38
CCOC(=O)C1(CCOc2ccccc2)CCN(Cc2ccc(O)c(Cl)c2)CC1,43*,3,1,11,9,-16,>38
COC(=O)CCSc1cc(NCCOC(C)=O)c([N+](=O)[O-])c2nonc12,54*,-37,0,3,-13,3,24*
CC(=O)c1ccc(OC(=O)c2cccs2)cc1,35*,2,0,-2,1,-21,>38
CCOC(=O)C1(C(=O)OCC)COC(=O)C1CN1Cc2cc3ccccc3nc2C1 (stereo unspecified),x,-13,x,x,x,x,x
CCNc1ccccc1CP(=O)(c1ccccc1)c1ccccc1O (stereo unspecified),32*,4,x,33,4,x,2.2*
CCOCCCNc1ncnc2c1[nH]c1ccccc12,4,13,0,-1,4,-12,x
COc1ccc(CCNC(=O)Cc2csc(SCC(=O)Nc3cccc(NC(C)=O)c3)n2)cc1,x,x,x,0,x,x,x
O=C(Nc1cccc2nsnc12)c1cc2n(n1)CCCO2,x,x,x,3,x,x,x
O=C(Nc1ccc2scnc2c1)C1CCN(S(=O)(=O)c2ccc(Cl)s2)CC1,x,x,x,-4,x,x,x
CN(C)S(=O)(=O)c1ccc(-c2nnc(NC(=O)Cc3ccc(F)cc3)o2)cc1,x,x,x,-1,x,x,x
Cc1cc(-c2cccs2)nn1CCNC(=O)Nc1cccc(Cl)c1,x,x,x,-1,x,x,x

# High-throughput results as filed in PubChem BioAssay.
